Compound activity: PubChem, National Center for Advancing Translational Sciences (NCATS)
This is one part of a sample in which hits are shown more often than they occur.
TDP1 block: qHTS Assay for Inhibitors of Tyrosyl-DNA Phosphodiesterase (TDP1); recombinant TDP1, AlphaScreen DNA substrate cleavage; Tyrosyl-DNA phosphodiesterase 1 (Homo sapiens), Q9NUW8; AID 485290, 2010; hit rate 0.28% among 350,000; Potency, µM (highest dose often 130 µM), usual class: inhibitors; further: nearly all actives have a fitted effect of over 40% in size
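Enzyme-compound mixtures sat 15 min at room temperature, followed by a 5 min reaction with 15 nM final substrate and 10 min with AlphaScreen beads. Recombinant human Tdp1 was used at 1 nM final.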
APE1 inh-1: qHTS Assay for Inhibitors of the Human Apurinic/apyrimidinic Endonuclease 1 (APE1). DNA repair nuclease/redox regulator APEX1 (Homo sapiens), P27695. recombinant APE1, TAMRA/BHQ-2 abasic DNA cleavage fluorescence. Potency, µM (titrated, usually from 65.8 µM), hits mostly inhibitors. hit rate 0.35% among 350,000. AID 2517, 2012; further: nearly all actives have a fitted effect of over 55% in size
Target sequence (P27695 whole entry, looked up): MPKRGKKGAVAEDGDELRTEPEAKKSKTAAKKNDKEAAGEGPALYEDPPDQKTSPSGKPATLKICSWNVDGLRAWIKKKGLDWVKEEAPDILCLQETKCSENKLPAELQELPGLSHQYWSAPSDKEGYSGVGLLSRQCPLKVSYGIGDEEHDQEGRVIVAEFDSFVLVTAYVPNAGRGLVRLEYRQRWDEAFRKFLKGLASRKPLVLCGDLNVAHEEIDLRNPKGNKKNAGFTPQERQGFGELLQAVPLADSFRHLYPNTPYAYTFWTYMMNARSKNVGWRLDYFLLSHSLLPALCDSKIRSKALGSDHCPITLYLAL
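Step 1: APE1 (0.75 nM) with compound, 15 min RT. Step 2: add 50 nM fluorophore/quencher THF duplex. Step 3: three fluorescence reads 60 s apart (525/598 nm); read 3 minus read 1 = reaction progress.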
KDM4E inh: qHTS Assay for Inhibitors of Human Jumonji Domain Containing 2E (JMJD2E); Lysine-specific demethylase 4E (Homo sapiens), B2RXH2; JMJD2E catalytic domain, FDH-coupled NADH fluorescence (FDH is formaldehyde dehydrogenase); Potency, µM (top dose mostly 57.1 µM), actives largely listed as inhibitors; hit rate 1.6% among 230,000; active means well fitted inhibition curve with a large enough effect, not every such curve was filed as active; inconclusive means small, poorly fitted or top-dose-only effect, or another doubt; inactive means no such curve, though single readings can be large or run the other way; further: nearly all actives have a fitted effect of over 50% in size
Target sequence (B2RXH2 1-337 limits assumed): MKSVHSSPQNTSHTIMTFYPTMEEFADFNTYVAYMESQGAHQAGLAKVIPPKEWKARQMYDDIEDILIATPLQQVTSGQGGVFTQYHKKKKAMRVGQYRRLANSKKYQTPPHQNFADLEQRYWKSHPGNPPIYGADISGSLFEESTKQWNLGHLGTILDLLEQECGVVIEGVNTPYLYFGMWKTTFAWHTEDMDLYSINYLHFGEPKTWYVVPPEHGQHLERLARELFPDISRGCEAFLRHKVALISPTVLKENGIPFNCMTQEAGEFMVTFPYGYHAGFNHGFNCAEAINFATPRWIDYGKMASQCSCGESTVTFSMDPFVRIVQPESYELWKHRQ
RECQ1 inh-1: qHTS Assay for Inhibitors of RecQ-Like Dna Helicase 1 (RECQ1); ATP-dependent DNA helicase Q1 (Homo sapiens), P46063; RECQ1 DNA unwinding, red fluorescence kinetic read; Potency, µM (top dose mostly 57.3 µM), usual class: inhibitors; hit rate 0.54% among 240,000; AID 2549, 2010; further: nearly all actives have a fitted effect of over 30% in size
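50 nM RECQ1T1 preincubated 15 min with compound in Tris pH 8.0 buffer with MgCl2, DTT, Tween-20 and 2.5 ug/ml poly(dI-dC); started with 200 nM TAMRA/BHQ-2 forked duplex and 2 mM ATP. Unwinding read as fluorescence (525/598 nm), two reads 2 h apart.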
KAT2A inh: qHTS Assay for Inhibitors of GCN5L2; AID 504327, 2011; Potency, µM (top dose mostly 58.9 µM), most hits filed as inhibitors; hit rate 0.21% among 390,000; Histone acetyltransferase KAT2A (Homo sapiens), Q92830; GCN5L2 HAT assay, ThioGlo1 CoA-SH fluorescence
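Fluorescence readout, Ex340nm/Em540nm: ThioGlo1 (50uM final) reacts with free CoA thiol released as 20nM GCN5L2 acetylates H3(1-25) peptide (75uM) using acetyl-CoA (70uM). Compound and enzyme sat 15 min beforehand; 20 min room-temperature reaction.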
BLM inh-1: qHTS Assay for Inhibitors of Bloom's syndrome helicase (BLM). RecQ-like DNA helicase BLM (Homo sapiens), P54132. hit rate 0.2% among 350,000. recombinant BLM DNA unwinding, fluorescence dequenching. AID 2528, 2010. Potency, µM (highest dose often 56.1 µM), actives largely listed as inhibitors; further: nearly all actives have a fitted effect of over 35% in size
APE1 dye cs: Counterscreen for APE1 Inhibitors: Fluorescent Dye Displacement Assay; hit rate 7% among 480; shares compounds with APE1 inh-1; DNA fluorescent dye displacement counterscreen, fluorescence; AID 2564, 2010; Potency, µM (doses to about 28.5 µM), usual class: inhibitors;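 further: loss of thiazole orange fluorescence as the dye is displaced from duplex DNA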
Endo IV inh: Counterscreen for APE1 Inhibitors: qHTS Assay for Inhibitors of Endonuclease IV | Potency, µM (series often up to 27.1 µM), usual class: inhibitors | AID 2565, 2010 | hit rate 4% among 560 | E. coli Endo IV, fluorogenic AP-site DNA cleavage | shares compounds with APE1 inh-1
APE1 inh-2: Confirmation qHTS Assay for Inhibitors of the Human Apurinic/apyrimidinic Endonuclease 1 (APE1). shares compounds with APE1 inh-1. purified APE1, fluorogenic abasic-site DNA cleavage. Potency, µM (highest dose often 57.1 µM), actives largely listed as inhibitors. hit rate 44% among 750. AID 2572, 2010; further: nearly all actives have a fitted effect of over 30% in size
APE1 FP inh: qHTS FP-Based Assay for Inhibitors of the Human Apurinic/apyrimidinic Endonuclease 1 (APE1) | shares compounds with APE1 inh-1 | hit rate 7% among 480 | AID 2573, 2010 | Potency, µM (titrated, usually from 28.5 µM), most hits filed as inhibitors | APE1 binding to TAMRA-labelled double-stranded DNA, fluorescence polarization displacement
BLM inh-2: qHTS Confirmation Assay for Inhibitors of Bloom's syndrome helicase (BLM) | shares compounds with BLM inh-1 | BLM DNA unwinding, fluorescence quenching, biochemical | Potency, µM, usual class: inhibitors | hit rate 40% among 220 | AID 2585, 2010;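 further: strand separation dequenches TAMRA so unwinding raises red fluorescence; series mostly up to about 69 µM; nearly all actives have a fitted effect of over 45% in size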
RECQ1 conf: Confirmation qHTS Assay for Inhibitors of RecQ-Like Dna Helicase 1 (RECQ1) | Potency, µM (titrated, usually from 229 µM), usual class: inhibitors | RECQ1 helicase DNA unwinding, fluorescence | shares compounds with RECQ1 inh-1 | hit rate 28% among 610; further: nearly all actives have a fitted effect of over 45% in size
RECQ1 inh-2: Confirmation qHTS Assay for Inhibitors of RecQ-Like Dna Helicase 1 (RECQ1) - Round 2 Cherry Picks | shares compounds with RECQ1 inh-1 | recombinant RECQ1 DNA unwinding, red fluorescence | Potency, µM (highest dose often 119 µM), usual class: inhibitors | hit rate 15% among 1,100; further: nearly all actives have a fitted effect of over 50% in size
Numbers stand for hits; – = inactive; ? = inconclusive; · = no result shown; [ ] = remark or other dose. Unless noted, the call rests on the fitted dose curve; in most records, active means well fitted curve in the direction sought with a large enough effect; inconclusive means small, poorly fitted or top-dose-only effect, or another doubt; inactive means no such curve, though single readings can be large; an effect the other way counts as inactive or inconclusive.

SMILES	TDP1 block	APE1 inh-1	KDM4E inh	RECQ1 inh-1	KAT2A inh	BLM inh-1	APE1 dye cs	Endo IV inh	APE1 inh-2	APE1 FP inh	others
Cc1cc(/C=C2\C(=O)NC(=O)N(Cc3ccccc3Cl)C2=O)c(C)n1-c1ccc(C(=O)O)cc1	22.4µM	11.2µM	–	?	–	–	–	–	12.6µM	?
CC(C)CNC(=O)c1c(N)n(Cc2ccc3c(c2)OCO3)c2nc3ccccc3nc12	–	–	?	–	–	10µM	·	·	·	·	BLM inh-2=–
CN(C)[C@@H]1C(=O)C(C(N)=O)=C(O)[C@]2(O)C(=O)C3=C(O)c4c(O)ccc(Cl)c4[C@](C)(O)[C@H]3C[C@@H]12	–	·	–	–	–	–	·	·	·	·
CCOC(=O)C1CCN(/C=C2/C(=O)NC(=O)N(Cc3ccco3)C2=O)CC1	39.8µM	14.1µM	–	?	–	–	–	–	3.16µM	?
Cc1ccc2nc(N3CCN(C)CC3)[nH]c2c1	–	–	–	–	–	–	·	·	·	·
Cc1ccc(OCCn2cccc2/C=C2/C(=O)NC(=O)N(Cc3ccco3)C2=O)cc1	–	–	–	?	–	–	·	·	·	·
COCCNC(=O)c1c(N)n(CCC(C)C)c2nc3ccccc3nc12	–	–	?	–	–	?	·	·	·	·
[O-][Cl+2]([O-])O	–	–	·	–	·	·	·	·	·	·
C[n+]1c2cc(N)ccc2cc2ccc(N)cc21	–	·	?	–	?	–	·	–	6.31µM	–
CCn1ncc(-c2ccnc3cc(C(=O)O)nn23)c1C	–	–	?	–	–	?	·	·	·	·
N#Cc1c(Oc2cccc(OS(=O)(=O)CCCC(F)(F)F)c2)cccc1C(F)(F)F	–	–	·	–	–	–	·	·	·	·
CC(c1ccccc1)n1cncc1C(=O)O (configuration not stated)	22.4µM	?	–	–	–	–	·	·	–	·
C[C@]12CC[C@@H]3c4ccc(OC(=O)N(CCCl)CCCl)cc4CC[C@H]3[C@@H]1CC[C@@H]2O	·	·	·	·	12.6µM	14.1µM	·	·	·	·	BLM inh-2=30.4µM;RECQ1 conf=?
O=C1NC(=O)N(Cc2ccco2)C(=O)/C1=C/C=C/c1ccco1	·	2.82µM	25.1µM	10µM	?	–	–	–	5.01µM	?
O=C1CC2OCC=C3CN4CCC56c7ccccc7N1C5C2C3CC46 (configuration not stated)	–	–	·	–	–	–	·	·	·	·
Nc1nc(/C(=C/CC(=O)O)C(=O)NC2C(=O)N3C(C(=O)O)=CCSC23)cs1 (configuration not stated)	25.1µM	·	?	–	–	–	–	–	?	–
O=C(O)c1ccc2[nH]cc(CCCCN3CC=C(c4ccccc4)CC3)c2c1	·	?	?	–	–	–	–	–	?	–
CN1C(=O)/C(=C/C=C/c2ccco2)C(=O)NC1=S	·	25.1µM	?	?	?	–	–	–	14.1µM	–
Oc1c(Br)cc(Br)cc1Br	–	–	·	–	–	–	·	·	·	·
CN1CCN2c3ccc(N)cc3CC3(C(=O)NC(=O)NC3=O)C2C1 (configuration not stated)	44.7µM	?	3.98µM	–	–	–	·	·	?	·
NC(=O)c1ccc(N=Cc2c(O)n(Cc3ccco3)c(=O)[nH]c2=O)cc1	28.2µM	31.6µM	?	?	–	?	?	–	39.8µM	–	RECQ1 inh-2=?
O=C1NC(=O)C(=Cc2cccc(OCCOc3ccccc3)c2)C(=O)N1	·	–	·	·	–	–	·	·	·	·
CN(N=O)c1cc(O)ccc1O	?	1.41µM	–	1.58µM	?	·	·	–	?	·
COc1cc(NS(=O)(=O)c2ccc(NC(=S)NC(=O)CC(C)C)cc2)nc(OC)n1	–	?	–	–	–	–	·	·	·	·
CC(C)CCNC(=O)c1c(N)n(Cc2ccc3c(c2)OCO3)c2nc3ccccc3nc12	–	–	?	?	–	–	·	·	·	·	RECQ1 inh-2=–
O=c1cc(-c2ccc(O)c(O)c2)oc2c(C3O[C@H](CO)[C@@H](O)[C@H](O)[C@H]3O)c(O)cc(O)c12 (some centres not stated)	–	0.891µM	1µM	–	–	–	?	–	?	–
Cn1cccc1/C=C1\C(=O)NC(=O)N(Cc2ccco2)C1=O	17.8µM	14.1µM	–	?	–	–	–	–	4.47µM	–
O=C(Cl)C(Cl)(Cl)Cl	–	–	·	–	·	·	·	·	·	·
COc1cccc(CNC(=O)CSc2ccc(-c3ccco3)nn2)c1	·	?	?	?	–	–	·	·	·	·	RECQ1 inh-2=–
O=c1[nH]c(=S)n(Cc2ccco2)c(O)c1C=NCc1cccs1	–	?	–	?	–[0.501 µM]	–	–	–	–	–	RECQ1 inh-2=–
